The campaign covered roughly 48,000 compounds. About 13,000 (27%) showed an effect of 50% or more. This is one part of the list.

In the assay the test system is Wolbachia pipientis. Description: Anti-Wolbachia Cell-Based Screen. It counts as functional. On the set-up: scale not given: in the data most compounds retested in dose-response had high values. Particulars: 5 µM.
`NC(=O)c1ccccc1-n1cc(-c2cccc(C(=O)O)c2)cn1`: the “Percent Effect” value is on record as 8.053%.

With `NC(=O)C1(Cc2ccc(-c3ccccc3)cc2)CCNC1` (configuration not stated), the “Percent Effect” value is recorded as 156.4%.

In the case of `C=C(C)COc1cccc(CNC(COC)c2ccnn2C)c1` (configuration not stated), the “Percent Effect” value is reported as 4.309%.

For `COc1cc(N2C[C@H]3CN(CCN4CCCC4)C(=O)[C@H]3C2)ncn1`, the “Percent Effect” value was -15.15%.

For the compound `Fc1cccc(CN2CCOC3(COCCN(CC4CC4)C3)C2)c1.O=C(O)C(F)(F)F.O=C(O)C(F)(F)F` (configuration not stated), the “Percent Effect” value is 100.6%.

For `Cc1c(CCC(=O)N2CCCC2c2ccnc(N(C)C)c2)cnn1C` (configuration not stated), the “Percent Effect” value came out at 100.7%.

With `Cc1nc(Cn2c3c(ccc2=O)CC(N)CC3)cs1` (configuration not stated), the “Percent Effect” value is given as 90.15%.

As for `CN(C)Cc1nnc(C(=O)N(C)Cc2ccc(F)cc2)o1`, the “Percent Effect” value is listed as -46.46%.

Take `CC(=O)c1cc(CN2C[C@H]3CC[C@@H]2CN(Cc2c(C)noc2C)C3)cs1`: the “Percent Effect” value is recorded as 0.576%.

With `Cc1nccn1CCC1CCCCN1C(=O)c1ccc2nonc2c1` (configuration not stated), the “Percent Effect” value is given as 1.487%.

In the case of `CCN1CCC(NC(=O)CN2CCCCC2Cn2cccn2)CC1` (configuration not stated), the “Percent Effect” value was found to be 8.022%.

`COCCN(C)CCN1CC2(CCN(C3CCNCC3)CC2)OC1=O`: the “Percent Effect” value is reported as 0.09435%.

Consider `CCC1CCCCN1Cc1ncc(-c2ccc(OC)cc2)o1` (configuration not stated), for which the “Percent Effect” value was determined as -15.61%.

For the compound `Cc1ccc(-c2cc(CN(CC(N)=O)CC(C)C)on2)cc1`, the “Percent Effect” value stood at -24.63%.

With `CC(=O)N1CCCC2(CCN(c3nncs3)C2)C1` (configuration not stated), the “Percent Effect” value is reported as -12.49%.

Consider `CCN1CC(C(=O)N2CCN(c3cnn(C)c(=O)c3)CC2)CCC1=O` (configuration not stated), for which the “Percent Effect” value was 2.003%.

In the case of `CN(Cc1cccnc1)[C@@H]1CN(Cc2cnn(C)c2)[C@@H]2CCCO[C@H]12.O=C(O)C(F)(F)F.O=C(O)C(F)(F)F.O=C(O)C(F)(F)F.O=C(O)C(F)(F)F`, the “Percent Effect” value was determined as 88.39%.

As for `Cc1nc(NC(=O)CN2CCc3c(nc(C(C)C)n3C)C2)sc1C`, the “Percent Effect” value is given as -4.598%.

For `Cc1c(F)cc(C(=O)NCC(F)(F)F)cc1NCC(=O)N(C)C`, the “Percent Effect” value is on record as 4.918%.

As for `Cc1nc(C2CCCN2CC(=O)Nc2c(C)n[nH]c2C)no1` (configuration not stated), the “Percent Effect” value stood at 89.73%.

As to `Cn1c(=O)oc2ccc(Nc3ncc(C#N)cc3Cl)cc21`, the “Percent Effect” value is -1.266%.

For `CC(=O)N1CCN(Cc2ccc3c(c2)OCCO3)CC(O)C1` (configuration not stated), the “Percent Effect” value is recorded as -5.239%.

`COCCOCC(=O)N1CCC2(CCCN(C3CCOCC3)C2=O)C1` (configuration not stated): the “Percent Effect” value is 121%.

For `CN(Cc1cnn(C)c1)C(=O)NC1CCS(=O)(=O)C1` (configuration not stated), the “Percent Effect” value was determined as -13.78%.

As for `Cc1cnc(CN2CCN(c3ccnc(-c4ccccc4)n3)CC2)cn1`, the “Percent Effect” value amounted to 144.2%.

Consider `O=C(c1cccc(Cl)c1)C1CCCN(c2nnc(C3CCC3)o2)C1` (configuration not stated), for which the “Percent Effect” value is given as -5.901%.

Turning to `O=C([C@H]1CCCO1)N1CCC2(CC1)Cc1ccccc1CNC2=O`, the “Percent Effect” value is given as -31.67%.

For `Cc1csc(C2CCCCN2C(=O)CN(C)Cc2ccccc2)n1` (configuration not stated), the “Percent Effect” value is -0.5019%.

For `Cc1cnn(C(C)C2CC2)c1NC(=O)c1ccc(Cn2cnnn2)cc1` (configuration not stated), the “Percent Effect” value is listed as 7.746%.

Regarding `O=C(N1CCOCC1)N1C[C@H]2CC[C@@H]1CN(C1Cc3ccccc3C1)C2`, the “Percent Effect” value is reported as 12.43%.

Turning to `O=C1N(CC2CC2)C(c2c[nH]nc2-c2cccnc2)NC12CCCC2` (configuration not stated), the “Percent Effect” value is on record as 1.582%.

Consider `Cc1cccc(CCC(=O)N2CCCC(c3cc(C(N)=O)[nH]n3)C2)c1` (configuration not stated), for which the “Percent Effect” value was determined as 2.373%.

Take `CCCNC(=O)CSc1nnc2[nH]c(=O)c3c(n12)CCCC3`: the “Percent Effect” value came out at 1.807%.

On to `CC(C)N(Cc1cccc(F)c1)Cc1nc2c(cnn2C)c(=O)[nH]1`, for which the “Percent Effect” value worked out at -9.693%.

For `CN1CCOC(CNCc2nc(-c3ccccc3)cs2)C1` (configuration not stated), the “Percent Effect” value amounted to 5.622%.

As for `CCN(CC)C(=O)Cn1c(=O)n(Cc2ccco2)c2ncccc21`, the “Percent Effect” value came out at 92.26%.

Regarding `CC(C)(C)CN1CCCC12Cc1ccccc1CNC2=O` (configuration not stated), the “Percent Effect” value came out at 188%.

For the compound `Cc1ncsc1CNC(=O)NCC1(c2ccc3c(c2)OCO3)CC1`, the “Percent Effect” value is given as 120.8%.

For `Cc1ccc(CNC(C)c2nnc3n2CCCC3)o1` (configuration not stated), the “Percent Effect” value is -12.78%.

Turning to `O=C(NC1CCN(c2cccc(C(F)(F)F)n2)CC1)C1CC1`, the “Percent Effect” value is -2.588%.

On to `Cc1sc(-c2ccco2)nc1C(=O)NCC1CCOC1` (configuration not stated), for which the “Percent Effect” value stood at 3.177%.

Take `CN(CC(=O)NC(C)(C#N)C1CC1)Cc1nnc(C2CC2)n1C` (configuration not stated): the “Percent Effect” value was -18.04%.

Regarding `COc1ccnc(N2CCC3(CCCN(C(C)C)C3=O)C2)n1` (configuration not stated), the “Percent Effect” value stood at 10.66%.

Consider `Cn1nnc2c1CCN(Cc1ccco1)C2COCc1ccccc1.O=C(O)C(F)(F)F` (configuration not stated), for which the “Percent Effect” value is 30.71%.

As for `COc1ccccc1CN1C[C@@H]2CN(Cc3cccnc3)CCO[C@@H]2C1.O=C(O)C(F)(F)F.O=C(O)C(F)(F)F.O=C(O)C(F)(F)F`, the “Percent Effect” value is -7.53%.

Consider `Cn1nc2c(cc1=O)CN(Cc1coc(-c3cccs3)n1)CC2`, for which the “Percent Effect” value is on record as 1.365%.

On to `CSc1ccc(C(=O)C2CCCN(C(=O)Cn3cnnn3)C2)cc1` (configuration not stated), for which the “Percent Effect” value is given as -23.42%.

With `CC(=O)NC1CCN(c2nc(N(C)C)nc3c2CCN(C(C)=O)C3)CC1`, the “Percent Effect” value is 3.638%.

On to `N#Cc1nccnc1NC1CCN(c2ccccc2OC(F)F)C1` (configuration not stated), for which the “Percent Effect” value was 9.423%.

Turning to `Cc1cc(C)n(CC2CCCN2C(=O)Cc2c(C)noc2C)n1` (configuration not stated), the “Percent Effect” value is listed as 2.87%.

For the compound `CC(C)c1cc(C(=O)N2CCCC(c3cc(=O)nc4n3CCC4)C2)no1` (configuration not stated), the “Percent Effect” value is recorded as 118.8%.

For the compound `CCN1CC2(CCC1=O)CCN(Cc1cccc(C#N)c1)CC2`, the “Percent Effect” value is reported as -7.959%.

In the case of `O=C(c1ncc[nH]1)N1CCC(n2cc(-c3cccc(Cl)c3)nn2)CC1`, the “Percent Effect” value was -7.325%.

`O=C(NCCN1CCOCC1)c1ccnn1-c1ccc2ccccn12.O=C(O)C(F)(F)F`: the “Percent Effect” value is on record as -0.1496%.

As for `O=C(O)C(F)(F)F.O=C1N(CC2CC2)CCC12CCN(CC1CC1)CC2`, the “Percent Effect” value is recorded as 11.64%.

In the case of `c1cnnc(N2CCCC2CNCc2nc(-c3ccsc3)no2)c1` (configuration not stated), the “Percent Effect” value was 0.4887%.

On to `c1cnc2c(CN3CCCCC3c3ccncn3)cnn2c1` (configuration not stated), for which the “Percent Effect” value was found to be 72.9%.

As to `Cc1cccc(NC(=O)CNC(=O)c2ccccc2F)c1`, the “Percent Effect” value was -4.999%.

On to `Cc1cc(Nc2cnccn2)cc(C2CCCN2)n1` (configuration not stated), for which the “Percent Effect” value turned out to be 103.5%.

Take `Cc1ccc(C(=O)N2CC[C@H]3[C@@H]2CCC(=O)N3c2ccccc2)cn1.O=C(O)C(F)(F)F`: the “Percent Effect” value was determined as -18.98%.

On to `O=C(c1ccc[nH]1)N1CCN(Cc2ccncc2)c2ncccc2C1`, for which the “Percent Effect” value is 105%.

With `Cc1cc(CN(C)C(=O)NC(C)Cc2ccco2)no1` (configuration not stated), the “Percent Effect” value is 4.671%.

Regarding `CN1CCO[C@@H]2CN(S(=O)(=O)c3cccs3)CC[C@@H]2C1.O=C(O)C(F)(F)F`, the “Percent Effect” value was 99.53%.

As for `O=C(Nc1cc(F)ccc1OCC1CCCO1)c1ccc(O)nc1` (configuration not stated), the “Percent Effect” value amounted to 10.58%.

In the case of `CCN1CCC2(CCC1=O)CN(c1cnc3ccccc3n1)CCN2C` (configuration not stated), the “Percent Effect” value is given as 10.67%.

As for `CCNC(=O)[C@@H]1C[C@@H](n2cc(CN(CC)CC)nn2)CN1`, the “Percent Effect” value is listed as -7.284%.

As for `O=C(Nc1cnccn1)[C@H]1CC[C@@H]2[C@@H](CCN2Cc2ccccn2)O1.O=C(O)C(F)(F)F`, the “Percent Effect” value is given as 79.42%.

Values taken from ChEMBL document CHEMBL3988442, “University of Dundee, Small-Polar-MMV Screening Library” (2021).
